Data on 35 molecules can be found in PubChem BioAssay.

The structures appear in SMILES notation.

The nature of this assay: JC-1 mitochondrial potential readout, lung cancer cells – cell-based, A549, JC-1 fluorescence, basal, 24 h, 100 nL, profiling panel (AID 1138).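 Note: A549 lung adenocarcinoma cells under basal conditions with no added stimulus; test concentration not given here.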 The conditions noted are these: higher = more signal.
Turning to `C[C@@H]1ON(c2ccccc2)[C@H](c2ccccc2)[C@H]1C(=O)O`, the z-score is -0.152. For `C[C@]1(C(=O)O)c2ccccc2C(=O)N(Cc2cc(F)cc(C(F)(F)F)c2)[C@H]1c1ccc(CO)cc1` the value was -1.06; for `COCCOC(=O)N1C(=O)[C@@]2(c3cc(C#CCCO)ccc31)[C@H](c1ccccc1OCCO)N1[C@H](c3ccccc3)[C@H](c3ccccc3)OC(=O)[C@H]1[C@@H]2C(N)=O`, -0.0726; for `O=C1[C@H]2C=C(I)[C@H](C[C@@H]2OCCCCCCO)[C@@]12CO2`, 0.368. The same measure for `C=CCOC(=O)[C@@H]1[C@H]2C(=O)O[C@H](c3ccccc3)[C@H](c3ccccc3)N2[C@H](c2ccc(OCCOC(=O)[C@H]3C[C@H]4C(=O)N[C@@H](CCCCN(C)C)C(=O)N4[C@H]3c3ccc(O)cc3)cc2)[C@@]12C(=O)Nc1ccc(I)cc12`: -0.641. The same measure for `O=C(NCc1ccccc1)[C@@H]1c2ccccc2C(=O)N(Cc2cc(C(F)(F)F)cc(C(F)(F)F)c2)[C@H]1c1ccc(CO)cc1`: 0.473. In turn, `CCCC[C@H]1C[C@@H]1[C@@H]1N(C(C)=O)[C@H](c2cccc(OC)c2)CC12CC2` had a z-score of 0.605.

The molecule `CCOC(=O)C1=CCC(c2cc3ccccc3[nH]2)N(CCN2CC(C(=O)OCC)=CCC2c2cc3ccccc3[nH]2)C1` (stereo not given) yielded a z-score of -1.43.

Take `C=C(CCCC)/C(=C/C[C@H](OC(C)=O)c1cccc(OCCO)c1)c1cnc2ccccc2c1`: the z-score amounted to 2.35. The molecule `CCCN1C(=O)[C@@]2(c3ccc([N+](=O)[O-])cc3)CC(=O)N(CC34CC5CC(CC(C5)C3)C4)[C@@H]2c2ccc(CO)cc21` came in with a z-score of -0.284. `COc1ccc(C(O)C2C=CC3C(=O)N(c4ccccc4)C(=O)C3N2Nc2ccc(C#N)cc2)cc1OCc1ccccc1` (stereo not given): the z-score stood at 0.399. Consider `CC(C)NC(=O)[C@@]1(c2ccc([N+](=O)[O-])cc2)CC(=O)N(CC23CC4CC(CC(C4)C2)C3)[C@@H]1c1ccc(CO)cc1`, for which the z-score was -0.237. For `CC1=C([C@H](O)CCc2ccccc2)[C@H](CO)n2c(=O)n(-c3ccccc3)c(=O)n2C1` the value was 1.18; for `O=C(NC1CC1)[C@@H]1c2ccccc2C(=O)N(Cc2cc(C(F)(F)F)cc(C(F)(F)F)c2)[C@H]1c1ccc(CO)cc1`, -0.197; for `COC(=O)[C@@]1(Cc2ccccc2)N=C(c2ccc(OCCCO)cc2)O[C@H]1c1ccccc1CN=[N+]=[N-]`, -1.07. For `O=C1c2ccccc2[C@@]2(Cc3ccccc3N(Cc3ccccc3)C2=O)[C@H](c2ccc(CO)cc2)N1Cc1ccccc1Cl` the value was -0.00887; for `CC(C)C[C@H]1NC(=O)C([C@@H](C)OCc2ccccc2)NC(=O)[C@@]23C(=O)N[C@@H](Cc4ccccc4)C2[C@H](C)[C@@]2(C)O[C@H]2C3/C=C/C/C=C\CNC1=O` (stereo not given in full), 0.487; for `CC(C)=CCCC(C)=CC(O)C1C=CC2C(=O)NC(=O)C2N1Nc1ccc(Cl)cc1Cl` (stereo not given), -0.974.

As to `CCCCC(=C=CC[C@H](O)c1ccc(CO)o1)CCO`, the z-score worked out at 0.164.

Take `CCOC(=O)C1=CC[C@@H](c2ccccc2)N(S(=O)(=O)c2ccc(C)cc2)[C@H]1c1ccccc1I`: the z-score amounted to 1.27. For `[N-]=[N+]=Nc1ccccc1[C@@H]1OC(c2ccc(OCCCO)cc2)=N[C@]1(CCS(=O)(=O)c1ccccc1)C(=O)NCC(O)CO` (stereo not given in full), the z-score was -0.298.

`N#Cc1ccc(NN2C(C(O)C3CC=CCC3)C=CC3C(=O)N(c4ccccc4)C(=O)C32)cc1` (stereo not given) displayed a z-score of 0.0165. `CC(C)C[C@@H]1NC(=O)[C@@]23C(=O)N[C@@H](Cc4ccccc4)C2[C@H](C)[C@@]2(C)O[C@H]2C3/C=C/C/C=C\CNC(=O)CNC1=O` (stereo not given in full) returned a z-score of -0.0173. The same measure for `COc1ccc([Si](C)(C)[C@H]2[C@H](CC(=O)N3CCC[C@H]3CO)O[C@@]3(C(=O)N(Cc4ccc(N5CCCCC5=O)cc4)c4ccccc43)[C@@H]2C)cc1`: 1.39; for `C=CCC(OC(C)=O)[C@@H]1[C@@H](N(Cc2cccc3ccccc23)C(=O)Cc2ccc(OC)cc2)c2cc(OCCCO)ccc2N1C(=O)c1ccc2ccccc2c1` (stereo not given in full): 0.0343. For `NC(=O)NCC#Cc1ccc2c(c1)[C@]1(C(=O)N2)[C@H](c2ccc(OCCO)cc2)N2[C@H](c3ccccc3)[C@H](c3ccccc3)OC(=O)[C@H]2[C@@H]1C(=O)O` the value was -1.15; for `O=C1O[C@H](c2ccccc2)[C@H](c2ccccc2)N2[C@H]1[C@@H](C(=O)N1CCN(c3ncccn3)CC1)[C@]1(C(=O)Nc3ccc(C#CCCO)cc31)[C@H]2c1ccc(O)cc1`, -0.683. Molecule `C=C(CCCC)/C(=C/C[C@H](OC(=O)c1ccncc1)c1cccc(OCCO)c1)c1cnc2ccccc2c1` returned a z-score of 2.01. For `O=C(N1CCOCC1)[C@@]1(Cc2ccccc2)COC(c2ccc(OCCCO)cc2)=N1` the value was -1.04; for `C=CCC(OC(C)=O)[C@@H]1[C@@H](N(Cc2ccc(-c3cccc(C(F)(F)F)c3)o2)C(=O)c2ccc(-c3ccccc3)cc2)c2cc(OCCCO)ccc2N1C(=O)c1ccc2ccccc2c1` (stereo not given in full), 0.413; for `[N-]=[N+]=NCc1ccccc1[C@@H]1OC(c2ccc(OCCCO)cc2)=N[C@]1(Cc1ccccc1N=[N+]=[N-])C(=O)NCC(O)CO` (stereo not given in full), 0.637. For `CCCNC(=O)[C@@]1(c2ccc([N+](=O)[O-])cc2)CC(=O)N(C(C)C)[C@@H]1c1ccc(CO)cc1` the value was -0.837; for `CC(C)N1C(=O)C[C@@](C(=O)NCCN2CCOCC2)(c2ccc([N+](=O)[O-])cc2)[C@H]1c1ccc(CO)cc1`, -0.143; for `CCCC[C@H]1OB(O)C[C@H]2C1=C(COc1ccccc1)C[C@H]1C(=O)C=CC(=O)[C@H]12`, 1.04. Take `CC(C)[Si](C#CCCc1ccccc1)(O[C@H](c1ccccc1)c1cn(Cc2ccccc2)nn1)C(C)C`: the z-score was 0.26.
